Source: PubChem BioAssay (Tox21)
Values joined by “and” are separate entries in the source; they are usually repeats but may differ in a detail not shown here. Identical values can stand only once. Results filed as inconclusive are left out. Some compounds were tested as several samples or in several runs, with calls that do not always agree. Active and inactive are the calls of the source. Unless noted, calls follow the shape of the dose curve; as a rule, active = well fitted curve in the direction sought with a large enough effect in the repeat runs; inconclusive = weak or mixed curves; inactive = no such curve, though single readings can be large; an effect the other way counts as inactive or inconclusive.

Assays:
[1] = qHTS assay to identify small molecule agonists of the hypoxia (HIF-1) signaling pathway - cell viability counter screen (AID 1224844; calls by dose curve; also: nearly all actives have a fitted effect of over 50% in size; also: potency is read from the fitted curve at half-maximal effect)
How it was run: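 Luminescent ATP content (CellTiter-Glo, 30 min, room temperature) served as the viability measure in HRE-bla ME-180 cells exposed to compounds for 17 hrs in low-serum medium (0.5% dialyzed FBS).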

[2] = qHTS assay to identify small molecule agonists of H2AX (AID 1224845; active = well fitted activation curve with a large enough effect in the signal ratio in the repeat runs, not every such curve was filed as active; the % refers to the signal ratio; also: potency is read from the fitted curve at half-maximal effect)
How it was run: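 Wild-type CHO-K1 cells plated overnight, then exposed 3 hr at 37C to compounds at 15 concentrations (0.76% DMSO). Lysed, then HTRF anti-pH2AX(S139)-cryptate/anti-H2AX-d2 detection after 24 hr at room temperature; emissions 665 and 620 nm.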

[3] = qHTS assay to identify small molecule agonists of the hypoxia (HIF-1) signaling pathway (AID 1224846; active = well fitted activation curve with a large enough effect in the signal ratio in the repeat runs, not every such curve was filed as active; the % refers to the signal ratio)
How it was run: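 Measured by blue/green FRET after loading CCF4-AM: beta-lactamase expressed from a hypoxia response element in ME-180 cells. Test agents were delivered in DMSO and left 17 hrs; cells had been plated 5 hrs earlier in low-serum (0.5% dialyzed FBS) medium.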

[4] = qHTS assay to identify small molecule agonists of H2AX - cell viability counter screen (AID 1224847; calls by dose curve; also: nearly all actives have a fitted effect of over 30% in size; also: potency is read from the fitted curve at half-maximal effect)
How it was run: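 Compounds tested at 15 concentrations were incubated 3 hr at 37C with wild-type CHO-K1 cells; cellular ATP-based luminescence (CellTiter-Glo) indicated viability.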

[5] = qHTS RealTime-Glo MT Cell Viability Assay in HepG2 cells - 24 hour (AID 1224867); also: nearly all actives have a fitted effect of over 50% in size; also: potency is read from the fitted curve at half-maximal effect
How it was run: (§1)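 Compound treatment began 5 h after plating HepG2 cells (600/well) with NanoLuc luciferase and prosubstrate. Plates stayed at 37 C for 40 h; luminescence was captured at six time points, 0 h through 40 h.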

[6] = qHTS RealTime-Glo MT Cell Viability Assay in HEK293 cells - 32 hour (AID 1224868); also: nearly all actives have a fitted effect of over 50% in size; also: potency is read from the fitted curve at half-maximal effect
How it was run: (§2)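 Quantitative high-throughput screen of the Tox21 10K library in HEK293: cells and RealTime-Glo reagents plated together, compound added at 5 h, luminescence monitored through 40 h at 37 C.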

[7] = A CellTox Green Cytotoxicity Assay to monitor cytotoxicity in HEK293 cells - 0 hour (AID 1224869); also: nearly all actives have a fitted effect of over 50% in size
How it was run: (§3)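 Each value comes from one timepoint of a single continuous run in which HEK293 cells with CellTox Green were exposed to compound for up to 40 h at 37 C, dye fluorescence rising with cell death.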

[8] = qHTS RealTime-Glo MT Cell Viability Assay in HepG2 cells - 40 hour (AID 1224870); also: nearly all actives have a fitted effect of over 50% in size; also: potency is read from the fitted curve at half-maximal effect
How it was run: (§4)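 HepG2 cells mixed with RealTime-Glo MT reagents (NanoLuc plus cell-permeant prosubstrate) were seeded at 600 cells/well, incubated 5 h at 37 C/5% CO2, then pinned with compounds in DMSO; nonlytic luminescence tracked viability during 40 h treatment.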

[9] = A CellTox Green Cytotoxicity Assay to monitor cytotoxicity in HEK293 cells - 40 hour (AID 1224871); also: nearly all actives have a fitted effect of over 45% in size; also: potency is read from the fitted curve at half-maximal effect
How it was run: as §3

[10] = qHTS RealTime-Glo MT Cell Viability Assay in HepG2 cells - 8 hour (AID 1224873); also: nearly all actives have a fitted effect of over 55% in size; also: potency is read from the fitted curve at half-maximal effect
How it was run: as §4

[11] = qHTS RealTime-Glo MT Cell Viability Assay in HEK293 cells - 40 hour (AID 1224874); conditions: RealTime-Glo luminescence; max response: stronger effect = lower value; also: nearly all actives have a fitted effect of over 50% in size; also: potency is read from the fitted curve at half-maximal effect
How it was run: (§5)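 qHTS format; HEK293 cells with NanoLuc/prosubstrate reagent, 37 C/5% CO2 for 5 h pre-dosing; compounds 23 nL in DMSO; luminescence at each time point reflects viable cells.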

[12] = A CellTox Green Cytotoxicity Assay to monitor cytotoxicity in HEK293 cells - 24 hour (AID 1224875); also: nearly all actives have a fitted effect of over 45% in size; also: potency is read from the fitted curve at half-maximal effect
How it was run: as §3

[13] = A CellTox Green Cytotoxicity Assay to monitor cytotoxicity in HepG2 cells - 16 hour (AID 1224876); also: nearly all actives have a fitted effect of over 45% in size; also: potency is read from the fitted curve at half-maximal effect
How it was run: (§6)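 Continuous culture of HepG2 cells with a membrane-impermeant DNA dye; rising fluorescence marks dead cells. Compound exposure lasted up to 40 h at 37 C, with reads every 8 h from 0 h.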

[14] = A CellTox Green Cytotoxicity Assay to monitor cytotoxicity in HepG2 cells - 24 hour (AID 1224878); also: nearly all actives have a fitted effect of over 45% in size; also: potency is read from the fitted curve at half-maximal effect
How it was run: as §6

[15] = A CellTox Green Cytotoxicity Assay to monitor cytotoxicity in HepG2 cells - 40 hour (AID 1224879); also: nearly all actives have a fitted effect of over 40% in size; also: potency is read from the fitted curve at half-maximal effect
How it was run: as §6

[16] = qHTS RealTime-Glo MT Cell Viability Assay in HEK293 cells - 0 hour (AID 1224880)
How it was run: as §5

[17] = qHTS RealTime-Glo MT Cell Viability Assay in HEK293 cells - 16 hour (AID 1224872); also: nearly all actives have a fitted effect of over 50% in size; also: potency is read from the fitted curve at half-maximal effect
How it was run: as §2

[18] = qHTS RealTime-Glo MT Cell Viability Assay in HepG2 cells - 32 hour (AID 1224877); also: nearly all actives have a fitted effect of over 55% in size; also: potency is read from the fitted curve at half-maximal effect
How it was run: as §1

[19] = qHTS assay to identify small molecule antagonists of the estrogen related receptor (ERR) signaling pathway from Tox21 library (AID 1224848); also: nearly all actives have a fitted effect of over 50% in size; also: potency is read from the fitted curve at half-maximal effect
How it was run: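 Cells: ERR line, 2,000/well; 6 h preincubation 37 C/5% CO2. Cpd in DMSO via pin tool; 18 h, 37 C. ONE-Glo, 30 min RT, luminescence.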

[20] = qHTS assay to identify small molecule agonists of the estrogen related receptor (ERR) signaling pathway from Tox21 library (AID 1224849; calls by dose curve; also: nearly all actives have a fitted effect of over 15% in size); conditions: ERR reporter cell line, ONE-Glo luciferase, 18 h; at 92.4 µM (top of the series)
How it was run: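 We plated ERR reporter cells, waited 6 h, added compounds in DMSO by pin tool and incubated them 18 h at 37 C. ONE-Glo was then added and luminescence read after 30 min.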
% is scaled to controls: 0 for no effect and ±100 for the full control effect.

O=C(N/N=C/c1ccc([N+](=O)[O-])o1)c1cc([N+](=O)[O-])cc([N+](=O)[O-])c1O
inactive: Potency [1] | Potency [2] | outcome [3] | Potency [4] | Potency [5] | Potency [6] | Potency [7] | Potency [8] | Potency [9] | Potency [10] | max response [11] 8.45% | Potency [12] | Potency [13] | Potency [14] | Potency [15] | outcome [16]

CON(C)C(=O)Nc1ccc(Cl)cc1
inactive: Potency [1] | Potency [2] | outcome [3] | Potency [4] | Potency [5] | Potency [6] | Potency [8] | Potency [9] | Potency [17] | Potency [10] | max response [11] -13.1% | Potency [12] | Potency [13] | Potency [18] | Potency [14] | outcome [16]

CC(C)(C)CC(C)(C)c1ccc(O)cc1
38.9 µM (active) and inactive: Potency [1]
49 µM (active) and inactive: Potency [8]
inactive: Potency [6] | Potency [7] | max response [11] -17% | outcome [16]
active: Potency [2] 89.8 µM | Potency [4] 4.5 µM and 39.1 µM | Potency [9] 30.9 µM and 21.3 µM | Potency [17] 12.3 µM | Potency [10] 21.9 µM | Potency [12] 13.8 µM and 21.3 µM | Potency [13] 27.5 µM and 10.7 µM | Potency [14] 19.5 µM and 13.4 µM | Potency [15] 17.4 µM and 15.1 µM
43.6 µM (active) and inactive: Potency [18]

O=C1c2ccccc2C(=O)N1SC(Cl)(Cl)Cl
inactive: activity change, positive = activation [20] -68.2% and -64.1% | Potency [7] | outcome [16]
active: Potency [1] 3.83 µM and 7.76 µM | Potency [2] 9.93 µM and 16 µM | Potency [4] 12.5 µM | Potency [19] 30.2 µM and 30.6 µM | Potency [5] 34.2 µM and 13.8 µM | Potency [6] 6.82 µM and 6.92 µM | Potency [8] 34.2 µM and 15.5 µM | Potency [9] 10.8 µM and 11 µM | Potency [17] 3.42 µM and 3.89 µM | Potency [11] 6.82 µM and 9.77 µM | Potency [13] 43 µM and 54.9 µM | Potency [18] 34.2 µM and 13.8 µM | Potency [14] 34.2 µM and 21.9 µM | Potency [15] 21.6 µM and 12.3 µM

O=S(=O)(Cl)Cl
inactive: Potency [1] | Potency [2] | outcome [3] | Potency [4] | Potency [7] | Potency [8] | Potency [9] | Potency [17] | Potency [10] | max response [11] 15.4% | Potency [12] | Potency [13] | Potency [18] | Potency [14] | outcome [16]

O=C(O)CCCOc1ccc(Cl)cc1Cl
inactive: Potency [1] | Potency [2] | outcome [3] | Potency [4] | Potency [6] | Potency [8] | Potency [9] | Potency [10] | max response [11] 28.1% and -0.413% | Potency [12] | Potency [13] | Potency [18] | Potency [14] | outcome [16]

NCCc1cc(O)c(O)cc1O
inactive: Potency [1] | outcome [3] | Potency [4] | Potency [6] | Potency [7] | Potency [8] | Potency [9] | Potency [10] | max response [11] -1.21% | Potency [12] | Potency [13] | Potency [18] | Potency [14] | Potency [15] | outcome [16]

CCSCc1ccccc1OC(=O)NC
inactive: Potency [1] | Potency [2] | outcome [3] | Potency [5] | Potency [6] | Potency [7] | Potency [8] | Potency [9] | Potency [17] | Potency [10] | max response [11] -1.43% | Potency [12] | Potency [13] | Potency [14] | Potency [15] | outcome [16]

CC(Cc1ccccc1)NCc1ccccc1Cl (centres undefined)
inactive: Potency [1] | Potency [2] | Potency [6] | Potency [8] | Potency [10] | max response [11] -14.1% | Potency [13] | Potency [18] | Potency [14] | Potency [15] | outcome [16]

O=C(NCNC(=O)NC1C(=O)NC(=O)N1CO)NC1C(=O)NC(=O)N1CO (centres undefined)
inactive: Potency [1] | Potency [2] | Potency [4] | Potency [19] | activity change, positive = activation [20] 3.53% | Potency [5] | Potency [6] | Potency [7] | Potency [8] | Potency [9] | Potency [17] | Potency [10] | max response [11] 4.4% | Potency [12] | Potency [13] | Potency [18] | Potency [14] | Potency [15] | outcome [16]

CC1(C)[C@H](C(=O)O[C@H](C#N)c2cccc(Oc3ccccc3)c2)[C@@H]1C=C(Br)Br
inactive: Potency [1] | Potency [2] | Potency [4] | activity change, positive = activation [20] -23.2% and -24.2% | Potency [6] | Potency [7] | Potency [8] | Potency [9] | Potency [17] | Potency [10] | max response [11] -8.94% and -16.3% | Potency [12] | Potency [13] | Potency [14] | Potency [15] | outcome [16]

C[C@H](N)[C@H](O)c1ccc(O)c(O)c1
active: Potency [9] 10.7 µM | Potency [12] 19 µM | Potency [13] 23.9 µM | Potency [14] 23.9 µM
inactive: Potency [1] | Potency [4] | Potency [19] | Potency [6] | Potency [8] | Potency [17] | Potency [10] | max response [11] -2.61% | Potency [18] | outcome [16]

CC(=O)OC(c1ccccc1)C(Cl)(Cl)Cl (centres undefined)
inactive: Potency [1] | Potency [2] | outcome [3] | Potency [6] | Potency [7] | Potency [8] | Potency [10] | max response [11] -15.9% | Potency [18] | outcome [16]
active: Potency [9] 19.5 µM | Potency [12] 19.5 µM | Potency [13] 21.9 µM | Potency [14] 21.9 µM
